69 molecules from PubChem BioAssay AID1949 (Southern Research Institute, 2009) can be followed below.

Broadly, the inhibition is the percentage by which the read-out fell short of the control.

The structures appear in SMILES notation. Hit rate of the full screen: of about 100,000 compounds, about 1,600 (1.6%) were called active. Another 3% or so got no clear call; they are omitted. No rule for the calls is given here. The list is a sample of the results.

This assay in a line: Mycobacterium tuberculosis H37Rv growth inhibition, cell based, confirmatory dose response (AID 1949).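 As to inhibition: bacteria grown 7 days with compound before Alamar blue readout; 0% = untreated bacteria wells and 100% = bacteria with saturating antibiotic.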 To be noted: M. tuberculosis H37Rv growth inhibition; stronger effect = higher value.
As for `COc1ccc(CC(=O)NC(=S)N2CCOCC2)cc1`, the inhibition is 2.63% (inactive).
The value for `COc1ccc(Cl)cc1C(=O)Nc1cc(C(F)(F)F)ccc1N1CCOCC1` was “inactive”.
As to `C=CCc1cc(OC)ccc1OCCN1CCN(C)CC1`, the inhibition entry was “inactive”.
On to `O=C(c1csc2c1CCCC2)N1CCC2(CC1)OCCO2`, for which the inhibition result is “inactive”.
The value for `C=CCN(c1ccc(C(=O)Nc2ccccc2-c2ccccc2)cc1)S(C)(=O)=O` was “inactive”; that for `CCc1ccc(OC(C)c2nnc(SCC(=O)Nc3ccc(C)c(C)c3)n2CC)cc1` (centres undefined) was 1.06% (inactive).
Then `COc1ccc(OC)c(C2C(C#N)=C(N)OC(c3ccccc3)=C2C#N)c1` (centres undefined), with “inactive”.
Then `Cc1ccc(C(=O)CCC(=O)Nc2ccccc2C)cc1C`, with “inactive”; and `Cc1ccc(NC(=O)CSc2nnc(N)s2)cc1`, with “inactive”.
Regarding `COc1ccccc1CNC(=O)c1cc(OC)c(OC)cc1OC`, the inhibition was 2.59% (inactive).
The value for `N#Cc1ccc(NC(=S)NCCN2CCOCC2)cc1` was “inactive”.
Then `CC(C(=O)Nc1cccc(C(F)(F)F)c1)N(c1ccc(Oc2ccccc2)cc1)S(C)(=O)=O` (centres undefined), with 12.4% (inactive).
The value for `O=C(C1CCN(C(=S)NC2CC2)CC1)N1CCCCCC1` was “inactive”; that for `Cc1ccc(C(C)C)c(OCC(=O)NNC(=S)NCCc2ccccc2)c1` was “inactive”; that for `COc1ccc(CNC(=O)C2CCCN2CCc2ccccc2)cc1OC` (centres undefined) was 4.85% (inactive).
For the molecule `CCOC(=O)c1ccc(NC(=S)NNc2nc(C)cc(C)n2)cc1`, the inhibition result is “inactive”.
The value for `CCOC(=O)C1=C(C)N=c2s/c(=C\c3c4ccccc4cc4ccccc34)c(=O)n2C1c1ccccc1Cl` (centres undefined) was “inactive”; that for `Cc1cc(C)cc(C(=O)Nc2ccc(CN3CCOCC3)cc2)c1` was “inactive”.
`CC(C)(C)C1(c2ccccc2)NC(=O)NC1=O` (centres undefined): the inhibition is 0.0333% (inactive).
The value for `CCN(CC)CC(=O)Nc1ccccc1OC` was “inactive”; that for `OCCNCCOc1ccc2ccccc2c1Br` was “inactive”.
Then `N#C/C(=C\C=C\c1ccccc1Cl)c1nc2ccccc2[nH]1`, with “inactive”; and `C=CCn1c(SCC#CCO)nc2ccccc2c1=O`, with “inactive”.
The value for `COc1ccccc1CCNC(=O)c1ccc(COCC(F)(F)C(F)F)cc1` was “inactive”; that for `CCCCOc1cccc(C(=O)NC(=S)Nc2cccnc2)c1` was “inactive”.
Consider `Cc1ccc(SCC(=O)Nc2ccc(S(=O)(=O)Nc3cccc(C(F)(F)F)c3)cc2)cc1`, for which the inhibition result is “inactive”.
The value for `CCc1ccc(-n2c(C)cc(C=NO)c2C)cc1` was 17.1% (inactive).
On to `COc1ccc(S(=O)(=O)N(CC(=O)NC2CC3CCC2C3)c2ccccc2)cc1OC` (centres undefined), for which the inhibition result is “inactive”.
`O=C1C2CCCCC2C(=O)N1c1n[nH]c(CCc2ccccc2)n1` (centres undefined): the inhibition result was “inactive”.
The value for `CCc1cccc(C)c1NC(=O)CN(c1ccc(C)c(C)c1)S(=O)(=O)c1ccc(Cl)cc1` was “inactive”; that for `COc1ccc(NC(=S)N2CCN(Cc3cccc(F)c3)CC2)c(OC)c1` was “inactive”; that for `O=C(NCc1ccc2c(c1)OCO2)Nc1ccc([N+](=O)[O-])cc1` was “inactive”.
For `c1ccc2c(c1)nc(-c1cscn1)n2Cc1ccc(-c2nn[nH]n2)cc1`, the inhibition entry was “inactive”.
Then `COc1ccc(S(=O)(=O)Nc2cccnc2)cc1C`, with “inactive”.
Consider `COc1cc(NC(=O)c2ccc(F)cc2)ccc1NC(=O)C(C)C`, for which the inhibition entry was “inactive”.
Take `O=C(c1cn(-c2ccccc2)nc1-c1cccnc1)n1nnc2ccccc21`: the inhibition is 2.67% (inactive).
Then `COc1ccc([N+](=O)[O-])cc1NC(=O)c1cc(-c2ccc(OC)c(OC)c2)nc2ccccc12`, with “inactive”; and `CCCN1CCN(C(=O)c2ccncc2)CC1`, with 1.8% (inactive); and `COc1ccc2c(c1)sc1nc(-c3cc4cccc(OC)c4oc3=O)cn12`, with “inactive”.
As to `Cc1ccc(OCCSC2=NN2c2cc(C)nc(N)n2)cc1`, the inhibition result was “inactive”.
Take `O=C(Nc1nc(-c2ccc(F)cc2)cs1)c1cccc2ccccc12`: the inhibition is 32.4% (inactive).
Then `CCn1c(/C=C/c2ccco2)nc2ccccc21`, with “inactive”; and `COc1ccc(OC)c(N(CC(=O)Nc2ccccc2SC)S(=O)(=O)c2ccccc2)c1`, with 13.5% (inactive); and `Cc1ccc(NS(=O)(=O)c2ccc(NS(=O)(=O)c3c(C)cc(C)cc3C)cc2)cc1`, with “inactive”.
Consider `COc1ccc(NC(=O)c2c(NC(=O)c3ccccc3F)sc3c2CCC3)cc1`, for which the inhibition entry is “inactive”.
Then `CCOC(=O)c1ccc(Oc2nc(NCc3ccccc3)nc(N(C)C)n2)cc1`, with “inactive”; and `COC(=O)CSc1nc(C23CC4CC(CC(C4)C2)C3)cc(C(F)(F)F)c1C#N`, with 1.01% (inactive); and `CCn1c(CC(=O)Nc2cccc(OC)c2)nnc1SCC(=O)c1ccc(Br)cc1`, with “inactive”.
The value for `Cc1cccc(NC(=O)c2sc3cccc(Cl)c3c2Cl)c1` was “inactive”; that for `C=CCN(CC=C)CC(O)Cn1c(C)c(C)c2ccccc21` (centres undefined) was “inactive”; that for `CCOC(=O)c1cc(-c2ccccc2)sc1NC(=O)c1ccccc1Br` was “inactive”.
Consider `O=C(Nc1c(C(=O)N2CCCCCC2)cnn1-c1ccccc1Cl)c1ccccc1Cl`, for which the inhibition result was “inactive”.
As to `CCCc1ccc(C(C)NC(=O)c2ccc(C)s2)cc1` (centres undefined), the inhibition entry is “inactive”.
Regarding `O=C(NCCc1ccccc1)Nc1cccc2ccccc12`, the inhibition entry is “inactive”.
Then `COCCNCCCCOc1ccc(C)cc1[N+](=O)[O-]`, with “inactive”.
Then `Cc1ccc(NC(=O)CCc2ccc(S(=O)(=O)NCCc3ccccc3)cc2)cc1C`, with “inactive”.
`CCOC(=O)N1CCN(C(=O)c2ccc(I)cc2)CC1`: the inhibition entry is “inactive”.
`CC1=C(C(=O)Nc2ccccc2)C(c2ccc(I)cc2)NC(=O)N1` (centres undefined): the inhibition result is “inactive”.
Consider `CCOc1cc(CNC(CC)CO)c(Cl)cc1OCC(N)=O` (centres undefined), for which the inhibition result was “inactive”.
The value for `OCCNc1nc2ccccc2n1-c1ccccc1` was 1.48% (inactive); that for `O=C(CCCn1c(=S)[nH]c2ccccc2c1=O)N1CC=C(c2ccccc2)CC1` was “inactive”.
The value for `Cc1ccc(C(=O)Nc2ccc(C(=O)NCCCC(=O)O)cc2)o1` was 4.21% (inactive); that for `CS(=O)(=O)N(CC(=O)Nc1ccccc1Cl)c1cccc([N+](=O)[O-])c1` was “inactive”; that for `O=C1c2ccccc2C(=O)N1c1nnc(Sc2ccc([N+](=O)[O-])c3cccnc23)s1` was “inactive”.
Then `OC(c1ccccc1)c1nc2ccccc2n1Cc1cccc(Cl)c1` (centres undefined), with “inactive”.
In the case of `CC(C)c1ccccc1NC(=O)COc1ccc(-c2ccccc2)cc1`, the inhibition entry is “inactive”.
On to `COC(=O)C1C(=O)OC(C)(C)C2CCC(C)CC12` (centres undefined), for which the inhibition entry is “inactive”.
The value for `COc1ccc(N2C(=O)CC(N3CCN(CC(=O)NC(C)C)CC3)C2=O)cc1` (centres undefined) was “inactive”.
The value for `CCOC(=O)N1CCN(C(=O)COc2cccc(C)c2C)CC1` was “inactive”.
